95 compounds from PubChem BioAssay AID376 (PDSP, 2006) can be followed below.

About 250 (12%) of roughly 2,000 compounds were called active. Only a selection was taken, and actives are over-represented in it overall. Values without a mark were called inactive. No stated cut-off is given here; in the data, active means hERG blockade below about -20% or above about 20%; inactive means in between.

The target in the experiment is Voltage-gated inwardly rectifying potassium channel KCNH2 (Homo sapiens) (UniProt Q12809). The experiment in a line: modulators of KCNH2 ion channel function, cellular (AID 376).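 Further: 0% = buffer alone and 100% = reference blocker.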 As to conditions: hERG-expressing cells, channel activity single-concentration screen; concentration not given here. On the technique in general: hERG is a cardiac potassium channel; its block is linked to QT prolongation.
Voltage-gated inwardly rectifying potassium channel KCNH2 (Homo sapiens), sequence (Q12809 whole entry, looked up): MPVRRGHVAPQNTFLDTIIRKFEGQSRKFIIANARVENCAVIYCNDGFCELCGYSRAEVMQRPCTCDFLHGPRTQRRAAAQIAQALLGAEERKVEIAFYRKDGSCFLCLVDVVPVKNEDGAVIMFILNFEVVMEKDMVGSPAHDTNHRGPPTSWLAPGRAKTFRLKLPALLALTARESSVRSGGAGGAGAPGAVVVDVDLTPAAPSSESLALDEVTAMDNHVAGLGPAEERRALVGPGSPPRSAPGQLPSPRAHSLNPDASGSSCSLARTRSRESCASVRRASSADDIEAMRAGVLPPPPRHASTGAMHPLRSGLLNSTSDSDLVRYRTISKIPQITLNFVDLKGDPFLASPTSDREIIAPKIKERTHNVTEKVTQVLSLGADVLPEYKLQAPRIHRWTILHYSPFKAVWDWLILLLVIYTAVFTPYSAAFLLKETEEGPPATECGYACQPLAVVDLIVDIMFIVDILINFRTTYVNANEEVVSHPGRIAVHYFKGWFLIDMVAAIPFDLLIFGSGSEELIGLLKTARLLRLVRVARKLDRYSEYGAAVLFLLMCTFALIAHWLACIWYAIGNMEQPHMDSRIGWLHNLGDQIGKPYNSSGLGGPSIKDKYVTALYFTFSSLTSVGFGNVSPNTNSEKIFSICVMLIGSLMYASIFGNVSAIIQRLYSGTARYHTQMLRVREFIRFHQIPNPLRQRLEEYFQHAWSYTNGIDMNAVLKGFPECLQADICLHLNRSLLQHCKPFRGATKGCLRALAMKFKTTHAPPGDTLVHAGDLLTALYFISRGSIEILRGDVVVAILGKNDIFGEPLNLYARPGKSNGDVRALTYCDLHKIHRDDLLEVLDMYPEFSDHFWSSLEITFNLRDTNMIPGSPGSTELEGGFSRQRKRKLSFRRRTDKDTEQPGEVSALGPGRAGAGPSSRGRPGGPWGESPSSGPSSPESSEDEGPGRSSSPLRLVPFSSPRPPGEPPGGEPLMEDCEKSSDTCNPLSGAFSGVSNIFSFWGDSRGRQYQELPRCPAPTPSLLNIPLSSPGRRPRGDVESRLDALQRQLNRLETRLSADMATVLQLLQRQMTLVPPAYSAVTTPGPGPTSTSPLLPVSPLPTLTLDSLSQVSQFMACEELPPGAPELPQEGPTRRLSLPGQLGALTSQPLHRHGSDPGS
As for `CN(C)CCCNc1c2c(nc3ccc(Cl)cc13)CCCC2`, the hERG blockade is 65.9% (active).

Take `CC1(C)CC(=N[N-]C(N)=[SH+])CC(C)(C)N1.CC1(C)CC(=N[N-]C(N)=[SH+])CC(C)(C)N1.[Ni]`: the hERG blockade is -0.871%. Next, `O=C(c1ccccc1)C1C(c2ccccc2[N+](=O)[O-])N1C1CCCCC1` (stereo not given): 24.1% (active); `CC1=NN(c2ccc(S(=O)(=O)O)cc2C)C(=[OH+])C1N=Nc1cc(S(=O)(=O)[O-])ccc1C(=O)O.[Cr].[OH-]` (stereo not given): -5.52%. Next, `COC([CH2][Hg][n]1cnc2c1c(=O)n(C)c(=O)n2C)CN1C(=O)c2ccccc2S1(=O)=O` (stereo not given): -10.9%; `COC(=O)C1c2cc3c(c(O)c2C(O)CC1(C)O)C(=O)c1c(O)cc2c(c1C3=O)OC1OC2(C)C(O)C(N(C)C)C1O` (stereo not given): 18.4%. Take `CC1C(C)N1CC(O)Cn1ccnc1[N+](=O)[O-]` (stereo not given): the hERG blockade was 8.14%. For the compound `CC(C)CCC1(CCN)C(=O)NC(=O)NC1=O`, the hERG blockade is -21.5% (active). With `CC(CN(C)C)C(C#N)(c1ccccc1)c1ccccc1` (stereo not given), the hERG blockade was 3.3%. The value for `NNc1nncn1N` was -1.06%.

With `O=C(O)C(Br)C(Br)C(=O)O` (stereo not given), the hERG blockade was 10.9%. Next, `Cc1c(C(C)C2NCC(C)CC2O)ccc2c1CC1C2CC=C2CC(O)CCC21C` (stereo not given): 75.5% (active); `Nc1nc(N)c(N=Nc2ccc([As](=O)(O)O)cc2)c(=O)[nH]1`: 13.9%. Next, `CCNC(C)(C)C(SS)c1ccc(Br)cc1` (stereo not given): -7.7%; `COC(=O)C1C(=O)C(C(=O)OC)C2CCC1N2C` (stereo not given): -6.77%. For the compound `OC(CN1CC1)C(O)CN1CC1` (stereo not given), the hERG blockade was 3.04%.

Consider `ClCC[N+]12CC[N+](CCCl)(CC1)C2` (tested in a mixture with another compound), for which the hERG blockade is 11.5%. Next, `O=C(CCN1CC2CCC(CC2)C1)c1cccs1`: 29.2% (active); `NCC(O)CSP(=O)(O)O` (stereo not given): -13.3%; `NC1(P(=O)(O)O)CCCCC1`: -4.89%. The value for `Nc1nnnn1CCO` was -1.1%; that for `CC(Br)CN(CC(C)Br)c1ccc2c(c1)Cc1ccccc1-2` (stereo not given) was 3.41%.

On to `CCSCCC(N)C(=O)O` (stereo not given), for which the hERG blockade is -2.21%. The value for `O=C(O)C1C2c3ccccc3C(c3ccccc32)C1C(=O)NCC1CC1` (stereo not given) was -8.3%; that for `CCc1ccc(CCN2CCCCC2)nc1` was -0.853%. Consider `COC(=O)c1c(C)ccc2c(O)c3c(cc12)C(=O)c1c2c(cc(O)c1C3=O)C1(C)OC(C)(O2)C(O)C(N(C)C)C1O` (stereo not given), for which the hERG blockade was 18.8%. Consider `N=C(N)n1cc(C=NN=C(N)N)cn1`, for which the hERG blockade is 47.3% (active).

For the compound `C[As+](C)(c1ccc(Br)c([N+](=O)[O-])c1)c1ccc(Br)c([N+](=O)[O-])c1.O=[N+]([O-])[O-]`, the hERG blockade is 13.6%. Turning to `CC1CCC2(NC1)OC1CC3C4CC=C5CC(O)CCC5(C)C4CCC3(C)C1C2C` (stereo not given), the hERG blockade is 5.44%. The value for `CCC1(CCSC(=N)N)C(=O)NC(=O)NC1=O` was -24.7% (active). The value for `CCC1C2Cc3ccc(O)cc3C1(CC)CCN2C` (stereo not given) was 1.71%.

As for `CC12Cc3cnc(-c4ccccc4)nc3CC1CCC1C2CCC2(C)C1CCC2(C)O` (stereo not given), the hERG blockade is 6.41%.

As for `CC(C)c1ccc(C(O)(C(=O)O)c2ccc(C(C)C)cc2)cc1`, the hERG blockade was 7.38%. Next, `O=C(CC(c1ccccc1)c1c(O)c2ccccc2oc1=O)c1ccccc1` (stereo not given): 22.2% (active); `Nc1nc2c(ncn2C2OC(CO)C(O)C2O)c(=[SH+])[nH]1.O=[N+]([O-])c1ccc(O)[c]([Hg])c1` (stereo not given): 5.92%. As for `Cc1ncc([N+](=O)[O-])n1CCN=[N+]=[N-]`, the hERG blockade is -3.49%. Next, `Nc1c(C(=O)Nc2ccc([As](=O)(O)O)cc2)cnc2nnnn12`: 6.38%; `c1cc(CCN2CCCCC2)ccn1`: -7.49%. The value for `CC1=NN(c2ccccc2)C(=O)C1N=Nc1ccc([As](=O)(O)O)c(O)c1` (stereo not given) was 32.9% (active); that for `N#CCCCC[N+]12CN3CN(CN(C3)C1)C2` was 6.19%. Next, `Cc1ccc(S(=O)(=O)OC2CN3CCC2CC3)cc1` (stereo not given): 2.18%; `CCC1CN2CCc3cc(OC)c(OC)cc3C2CC1CC1NCCc2c1[nH]c1ccc(O)cc21` (stereo not given): 35.8% (active). In the case of `[N-]=[N+]=CC(=O)CCC(N)C(=O)O` (stereo not given), the hERG blockade is 2.68%.

As to `NC(CP(=O)(O)O)C(=O)O` (stereo not given), the hERG blockade is 0.269%. Next, `O=C(O)C[O][Sb][O]CC(=O)O`: 2.23%; `CCC(O)(C(=O)O)c1cc2n(c(=O)c1CO)Cc1cc3ccccc3nc1-2` (stereo not given): -3.09%; `CN1CC(C(=O)NC2(C)OC3(O)C4CCCN4C(=O)C(Cc4ccccc4)N3C2=O)C=C2c3cccc4[nH]cc(c34)CC21` (stereo not given): 6.97%. For the compound `COc1cc2c(cc1OC)C13CCN4CC5=CCOC(CC(=O)O)C(C5CC41)C3N2` (stereo not given), the hERG blockade is 2.07%. Take `CC(C)CC(=O)CC(O)C(Cl)(Cl)Cl` (stereo not given): the hERG blockade is -17%. Next, `O=C(O)CC1OCC=C2CN3CCC45C6=CC(=O)C(=O)C([N+](=O)[O-])=C6NC4C1C2CC35` (stereo not given): 13.9%. Next, `O=P(O)(O)c1ccccc1` (tested in a mixture with another compound): -2.7%. Next, `NCCSC(c1ccccc1)c1ccccc1`: 21.8% (active). Regarding `COc1cc2c3cc1Oc1c(O)c(OC)cc4c1C(Cc1ccc(cc1)Oc1cc(ccc1O)CC3N(C)CC2)N(C)CC4` (stereo not given), the hERG blockade is 38.6% (active).

For `CC1OC(OC2CC(O)C3(CO)C4C(O)CC5(C)C(C6=CC(=O)OC6)CCC5(O)C4CCC3(O)C2)C(O)C(O)C1O` (stereo not given), the hERG blockade is 2.43%. Take `NNc1c(C(N)=O)c2c(N)ncnc2n1C1OC(CO)C(O)C1O` (stereo not given): the hERG blockade is 6.28%. The value for `COc1cc(O)c2c(O)c3c(c4c2c1C1(C4)C(C)=CCCC1(C)C)C(O)C1(O)CC(=O)C(C(N)=O)=C(O)C1(O)C3=O` (stereo not given) was 24.7% (active). Next, `c1ccc(C[N+]23CN4CN(CN(C4)C2)C3)cc1`: -14.9%. `Cc1cc[c]([Sb]2[O]C(CO)C(C(O)C(O)C(=O)O)[O]2)cc1` (stereo not given): the hERG blockade is -4.77%. For the compound `CN(C)CCC(C#N)(c1ccccc1)c1ccccc1`, the hERG blockade was 6.53%. Next, `CCCOC(=O)C1C2CCC(O2)C1C(=O)O` (stereo not given): 8.66%; `CC1CCC2N(C1)CC1C3(O)CC45OC6(O)C(O)CCC4(C)C6CCC5C3(O)CC(O)C1(O)C2(C)O` (stereo not given): 12.9%; `O=C(O)c1cccc([As]=[As]c2cccc(C(=O)O)c2)c1` (stereo not given): -10.8%.

On to `COc1cc2cc(c1Cl)N(C)C(=O)CC(OC(=O)C(C)C)C1(C)OC1C(C)C1CC(O)(NC(=O)O1)C(OC)C=CC=C(C)C2` (stereo not given), for which the hERG blockade is 33% (active). Next, `NCCCN1CCN(c2ccccc2)CC1`: -0.441%; `CC(O)CN(CCN(CC(C)O)CC(C)O)CC(C)O.O=[N+]([O-])[O-].[Cu+2]` (stereo not given): 13.4%; `O=P(O)(O)CCP(=O)(O)O`: -9.16%. Take `CC(Br)C(=O)NC(CO)C(=O)O` (stereo not given): the hERG blockade was 16.5%.

Take `C[N+]1([O-])C2CCC1CC(OC(=O)C(CO)c1ccccc1)C2` (stereo not given): the hERG blockade was -12.1%.

As for `S=P(C1CCCCC1)(C1CCCCC1)C(c1cccnc1)N1CCCC1` (stereo not given), the hERG blockade was 1.56%. The value for `O=C(O)C1[O][Sb][O]C(C(=O)O)C1O` (stereo not given) was -9.98%; that for `O=C(O)CNC(=O)c1ccc([As](=O)(O)O)cc1` was -21.5% (active). Next, `NC(CCl)=NC1CN2CCC1CC2` (stereo not given): -4.96%; `O=c1[nH]cnc2[nH]cc(CN3CCCCC3)c12`: 1.35%; `CC(C)=CC1C(C(=O)OCc2cc3c(cc2Cl)OCO3)C1(C)C` (stereo not given): 1.35%.

`Cc1ccc(S(=O)ON2CCC(C(=O)O)(c3ccccc3)CC2)cc1` (stereo not given): the hERG blockade is 4.76%. The value for `CCC1=C(CC2NCCc3cc(OC)c(OC)cc32)CC2c3ccccc3CCN2C1` (stereo not given) was 46% (active); that for `Cn1c(=O)c2[nH]cnc2n(C)c1=O.[CH2-]C(Cc1cccc2cc(C(=O)O)c(=O)oc12)OC.[Hg+2].[OH-]` (stereo not given) was -6.48%; that for `CC(C)c1ccc(C(c2c(O)c3ccccc3oc2=O)c2c(O)c3ccccc3oc2=O)cc1` was 15.3%. The value for `NC(Cc1cc(Br)c(O)c(Br)c1)C(=O)O` (stereo not given) was 9.07%; that for `CC(=O)OC1CCC2(C)C(CCC3C2CC(=O)C2(C)C3CC(N3CC3)C2C(C)=O)C1` (stereo not given) was 2.23%; that for `CSCCC(N)P(C)(=O)O` (stereo not given) was -4.74%. Next, `COc1ccc(CC2C(=O)NC(C)C(=O)N(C)C3C(=O)N(C)C(Cc4ccc(O)c(c4)Oc4ccc(cc4)C3O)C(=O)NC(C)C(=O)NC(C)C(=O)N2C)cc1` (stereo not given): 6.31%.

In the case of `c1ccc2c(c1)Sc1ccccc1N2CC1CN2CCC1CC2` (stereo not given), the hERG blockade was 69.3% (active). As for `O=C(O)Cc1ccc([N+](=O)[O-])cc1[N+](=O)[O-]`, the hERG blockade was -15.6%. The value for `Nc1ccccc1O.O.O=C(O)C1[O][Sb][O]C1C(=O)O` (stereo not given) was 16.3%; that for `NCCc1c[nH]c2ccc(OC(=O)C(=O)O)cc12` was -28.9% (active). The value for `CCC1(O)C(=O)OCc2c1cc1n(c2=O)Cc2cc3c(NC(=O)CN)cccc3nc2-1` (stereo not given) was 7.93%.

In the case of `COc1cc2c(cc1O)CC1c3c(cc(O)c(OC)c3-2)CCN1C` (stereo not given), the hERG blockade was 4.49%.

Turning to `O=C(O)CC1NCc2cc3ccccc3nc21` (stereo not given), the hERG blockade is -11.4%. Next, `O=C(O)CNCP(=O)(O)O`: -1.2%; `O=c1[nH]c2ccccc2n1CCCN1CCC(n2c(=O)[nH]c3cc(Cl)ccc32)CC1`: 67.7% (active). The value for `C=C(C)c1ccccc1` (tested in a mixture with another compound) was 1.7%; that for `c1nc(N2CC2)c2cnn(C3CCCCO3)c2n1` (stereo not given) was 4.58%. In the case of `COc1cccc2c1C(=O)c1c(O)c3c(c(O)c1C2=O)CC(O)(C(C)=NO)CC3OC1CC(N)C(O)C(C)O1` (stereo not given), the hERG blockade is 36.3% (active). Next, `CC(=O)OC1=CC2=CCC3C4CCC(=O)C4(C)CC(=O)C3(S)C2(C)CC1` (stereo not given): -3.78%.
